Data on five compounds can be found in publication PMC5540273 (PLoS ONE, 2017).

What all share (conditions): concentration: 1 μM, replicates: in singlicate; n = 1
Test [1] relates to PIK3CD.
Test [2] deals with PIK3CG.
Test [3] concerns T1, PIK4CB.
T1 construct: gene PI4KB

For test [4], the system named is PIKFYVE.
Test [5] has as its system PIM1.
Test [6] relates to PIM2.
For test [7], the system named is PIM3.
In test [8] the test system is PIP5K1A.
Test [9] relates to PIP5K1C.
Test [10] concerns PIP5K2B.

Structures are written as SMILES.
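Also: KINOMEscan kinase panel screen.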

On to `Nc1nc(-c2ccc3c(N)n[nH]c3c2)cc(N2CCCCC2)n1` [GSK2228768], for which the “%Inh” value in test [1], in test [2], in test [3], in test [4], in test [5] and in test [6] was 0% throughout. Besides, the “%Inh” value in test [7] amounted to 0%; in test [8], 0%; in [9], 31%; in [10], 4%.

Turning to `Nc1nccc2scc(-c3ccc4c(c3)CCN4C(=O)Cc3cc(F)ccc3F)c12` [GSK2587663], the “%Inh” value in test [1], in test [2], in [3], in test [4], in test [5] and in test [6] was 0% throughout. The “%Inh” value was found to be 0% in test [7], 0% in test [8], 49% in test [9] and 13% in [10].

Regarding `O=C(c1ccc(-c2cc(-c3c[nH]nc3-c3ccccn3)ccn2)cc1)N1CCCC1` [GW792479], the “%Inh” value in test [1] worked out at 0%; in test [2] it was 0%; in test [3] it was 4%; in [4], 19%; in [5] it was 100%; in [6], 21%. The “%Inh” value stood at 8% in test [7], 0% in [8], 14% in test [9] and 0% in [10].

Regarding `Cl.Fc1ccccc1COc1ccc(Nc2ncnc3ccc(-c4nnc(C(F)(F)F)o4)cc23)cc1Cl` [GW424170], the “%Inh” value in [1], in test [2], in test [3], in [4], in test [5] and in [6] was 0% each time. The “%Inh” value in test [7] is recorded as 0%; in test [8], 66%; in test [9], 36%; in [10], 7%.

Turning to `Nc1nc(-c2ccccn2)c(-c2ccnc3ccccc23)s1` [GW548057], the “%Inh” value in test [1] is given as 0%; in test [2] it was 10%; in test [3], 0%; in test [4], 33%; in test [5] it was 0%; in test [6], 0%. Besides, the “%Inh” value worked out at 0% in [7], 54% in [8], 87% in test [9] and 14% in test [10].
